From PubChem BioAssay
Gal4-VP16 FLuc – counter-screen for ROR gamma inhibitors: Gal4-VP16 reporter. 3.5% of 310,000 active. Potency, µM (top dose mostly 53.6 µM), for inactives: at the top dose activity, negative = inhibition, hits mostly inhibitors. Drosophila S2 Gal4-VP16 UAS-luciferase, luminescence, 20 h;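 further: Gal4-VP16 expression switched on by copper sulfate through the metallothionein promoter; nearly all actives have a fitted effect of over 50% in size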
RORg inh – ROR gamma (mouse) transcription inhibition | P51450 | Drosophila S2 Gal4-RORgamma UAS-luciferase reporter, 20 h | Potency, µM (top dose mostly 53.6 µM), for the others: at the highest dose activity change, negative = inhibition, hits mostly inhibitors | 5.4% of 310,000 active | AID 2551; further: nearly all actives have a fitted effect of over 60% in size
Target sequence (P51450 whole entry, looked up, the tested form may be a part): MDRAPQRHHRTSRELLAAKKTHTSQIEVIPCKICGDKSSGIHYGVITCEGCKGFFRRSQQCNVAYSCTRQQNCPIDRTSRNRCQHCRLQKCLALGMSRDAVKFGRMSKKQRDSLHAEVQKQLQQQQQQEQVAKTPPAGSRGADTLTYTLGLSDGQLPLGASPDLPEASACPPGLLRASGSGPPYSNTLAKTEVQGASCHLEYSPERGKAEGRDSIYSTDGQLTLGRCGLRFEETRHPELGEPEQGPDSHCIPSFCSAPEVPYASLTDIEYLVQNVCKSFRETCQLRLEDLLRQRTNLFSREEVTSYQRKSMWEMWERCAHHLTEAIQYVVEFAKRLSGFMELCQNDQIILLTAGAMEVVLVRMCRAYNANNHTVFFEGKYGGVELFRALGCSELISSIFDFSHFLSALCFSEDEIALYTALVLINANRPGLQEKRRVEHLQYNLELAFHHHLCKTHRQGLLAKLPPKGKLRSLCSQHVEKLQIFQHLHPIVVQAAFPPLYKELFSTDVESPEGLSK
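In this cell-based reporter format, copper sulfate (700 uM final) drives Gal4–ROR gamma fusion expression from a metallothionein promoter in Drosophila Schneider cells; compounds preincubated 1 hr, reporter read after 20 hr at ambient temperature.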
DT40 TDP1 CPT – growth inhibition of DT40 Tdp1-/-;hTDP1 cells with camptothecin (screen for TDP1 inhibitors); chicken DT40 Tdp1-/-;hTDP1 cells + 20 nM CPT, ATP luminescence, 48 h; Potency, µM (top dose mostly 46.2 µM), for the others: at the top dose activity change, negative = growth inhibition, actives largely listed as inhibitors; 12% of 420,000 active; further: nearly all actives have a fitted effect of over 55% in size
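Chicken DT40 Tdp1-/- cells stably complemented with human TDP1 were seeded at 400 cells/well in medium containing 20 nM camptothecin, exposed to pin-transferred compounds, and grown at 37 °C for at least 48 hr. Viability was read as ATP luminescence.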
TDP1 inh – inhibitors of human tyrosyl-DNA phosphodiesterase TDP1; Potency, µM (doses to about 130 µM), for inactives: at the top dose activity change, negative = inhibition, actives largely listed as inhibitors; 0.28% of 350,000 active; Q9NUW8; recombinant TDP1, AlphaScreen DNA substrate cleavage; AID 485290; further: nearly all actives have a fitted effect of over 40% in size
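Signal: AlphaScreen proximity between streptavidin donor and anti-FITC acceptor beads on intact substrate. Reaction: Tdp1 1 nM, substrate 15 nM final, 5 min RT after 15 min compound preincubation.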
DT40 TDP1 no CPT – qHTS for Inhibitors of human tyrosyl-DNA phosphodiesterase 1 (TDP1): qHTS in cells in absence of CPT. DT40 Tdp1-/- hTDP1 cells, no CPT, ATP luminescence, 48 h. Potency, µM (highest dose often 46.2 µM), without a hit: at the top dose activity change, negative = growth inhibition, most hits filed as inhibitors. 15% of 420,000 active. AID 686978, 2013; further: nearly all actives have a fitted effect of over 55% in size
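No-CPT arm: Tdp1-/-;hTDP1 DT40 cells (400/well) plus compounds, incubated ≥48 hr at 37 °C. Readout CellTiter-Glo luminescence.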
* marks the source's active call; other numbers are inactive results; ? = inconclusive; nt = no result given; [ ] = another dose, or the depositor's remark. An excerpt weighted towards active compounds, which were near 19% of everything screened. The call rests on the fitted dose curve; in most records, active means well fitted curve in the direction sought with a large enough effect; inconclusive means small, poorly fitted or top-dose-only effect, or another doubt; inactive means no such curve, though single readings can be large; an effect the other way counts as inactive or inconclusive. On the % scale 0 is the no-effect control and ±100 the full control effect; potency means the concentration at half of the fitted maximal effect.

SMILES | Gal4-VP16 FLuc | RORg inh | DT40 TDP1 CPT | TDP1 inh | DT40 TDP1 no CPT
Cc1cccc(OCC(=O)Nc2ccccc2N2CCN(C)CC2)c1 | 6% | -22% | -14% | nt | ?
COc1ccc(C(=O)NN(c2ccccc2)c2ccccc2)cc1 | 0% | -14% | ? | -2% | -5%
Cc1cc(C(=O)NCCCOC(C)C)c2ccccc2n1 | 2% | 6% | -19% | 3% | -9%
O=C(NCc1ccccc1Cl)C1CCN(S(=O)(=O)N2CCC3(CC2)OCCO3)CC1 | 1% | 5% | -21% | 0% | -22%
COC(=O)c1ccc(C)c(NC(=O)c2c(-c3ccccc3)noc2C)c1 | -5% | 12% | -15% | 2% | -17%
Cc1nnc(SCC(=O)Nc2cccc(S(=O)(=O)N(C)c3ccccc3)c2)s1 | ? | ? | 8.2µM* | -1% | 6.5µM*
O=c1c(-c2ccc(Cl)cc2)nc2cnc(N3CCNCC3)nc2n1Cc1ccc(F)cc1 | -24% | -30% | 6.5µM* | nt | 9.2µM*
CCNC(=S)N(CCc1c(C)[nH]c2ccccc12)Cc1cccnc1 | -20% | -1% | ? | nt | ?
CCOCCCNc1nc(=S)[nH]c2cc(OC)c(OC)cc12 | -13% | ? | -7% | 2% | -23%
O=C(CCNS(=O)(=O)c1ccc(OC(F)(F)F)cc1)Nc1cccc(S(=O)(=O)N2CCCC2)c1 | nt | nt | 18µM* | nt | ?
Cc1ccc(S(=O)(=O)c2nc(Nc3ccccc3C#N)sc2Cl)cc1 | 6% | 0% | ? | 8% | 2.6µM*
CCC(O)(CC)C(=O)N=Nc1c(O)[nH]c2ccccc12 | -12% | -5% | -5% | -2% | 7%
Cc1ccc(S(=O)(=O)/N=C2\C(=O)c3ccccc3C([O-])=C2n2cc[n+](CCC(C)C)c2)cc1 | ? | 8.9µM* | 16µM* | 6% | 16µM*
O=S1(=O)CC(N2CC=CC2)CN1Cc1cn(Cc2cccc(Cl)c2)nn1 (configuration not stated) | nt | nt | 0% | nt | -5%
Cc1cccc(N(CC(=O)N/N=C/c2cc([N+](=O)[O-])ccc2Cl)S(C)(=O)=O)c1C | 2% | ? | ? | 4% | 21µM*
CC(=O)NCCn1c(SCC#N)nc2ccccc2c1=O | 4% | 0.22µM* | 2% | -3% | -18%
CC(C)(C)OC(=O)N1CCC(c2c(C(=O)N3CCCCC3)cnn2-c2ccc(F)cc2F)CC1 | nt | nt | ? | 3% | ?
COc1ccc(CCN2C(=O)c3oc4ccc(F)cc4c(=O)c3C2c2ccc(C(C)(C)C)cc2)cc1 (configuration not stated) | nt | nt | ? | 3% | 3.3µM*
CC(C)(C)NC(=O)NC(=O)COC(=O)COc1ccc2c(c1)CCC2 | -12% | 9% | -22% | 4% | -11%
COc1cccc(NC(=S)Nc2cc(C)cc(C)n2)c1 | ? | 1.3µM* | -1% | 1% | -22%
O=C(Nc1ccc(S(=O)(=O)N2CCOCC2)cc1)c1ccccc1 | 1% | -9% | -1% | nt | -22%
COc1cccc(CNc2cnc3ccccc3c2)c1O | 10µM* | ? | 12µM* | 0% | 16µM*
CCOc1ccc(C(=O)NCC(c2ccc(Cl)cc2)N2CCCCC2)cc1 (configuration not stated) | nt | nt | 7.3µM* | 4% | 9.2µM*
CC1CCCCC1NC(=O)c1ccc2c(c1)OCCO2 (configuration not stated) | nt | nt | -21% | 0% | -28%
COc1cc(C)nc(-n2nc(C)cc2OC)n1 | ? | 3.2µM* | 5%[21.1 µM] | 6% | -1%[21.1 µM]
SMILES | Gal4-VP16 FLuc | RORg inh | DT40 TDP1 CPT | TDP1 inh | DT40 TDP1 no CPT
CC(=O)Nc1ccc(NC(=O)Cn2cnc3c(cnn3C(C)(C)C)c2=O)cc1 | nt | -27%[0.365 µM] | -11% | 8% | -11%
O=C(c1ccc(Cl)cc1)N1CCN(CCOc2ccccc2)CC1 | ? | 26% | 0% | nt | -12%
COCCNC(=O)CSc1ccc(Cl)cc1 | 17% | 35% | 16% | 0% | -15%
Cc1cc(-c2ccc(C)c(S(=O)(=O)NCC3CCN(Cc4ccc(F)cc4)CC3)c2)on1 | -3% | -18% | 18µM* | 3% | ?
CCn1cc(C2=NC(C)CO2)c2ccccc21 (configuration not stated) | -28% | 10µM* | ? | 2% | -27%
O=C(COC(=O)c1ccccn1)Nc1cccc(Cl)c1Cl | -9% | -4%[10 µM] | -7% | 4% | -2%
Cc1cc(C)cc(Cn2cc(CN3CC(N4CCN(C)CC4)CS3(=O)=O)nn2)c1 (configuration not stated) | nt | nt | 9% | nt | -16%
COc1ccc(NC(C)=O)cc1NC(=O)CSc1nnc(-c2ccccn2)n1C | 0% | -11% | -10% | 2% | -17%
OCCN1CCN(c2ncnc3ccc(Br)cc23)CC1 | -4% | 8% | -89% | 6% | 4.1µM*
CN(C)c1ccc(/C=N/n2c(COc3ccccc3)n[nH]c2=S)cc1 | 4µM* | 3.2µM* | -20% | 11% | -28%
C(=Nc1cnc2ccccc2c1)c1cccnc1 | nt | nt | 17% | nt | 5%
CC(=O)Nc1ccc(NC(=O)c2nc(S(=O)(=O)Cc3ccccc3)ncc2Cl)cc1 | 0.35µM* | 2.2µM* | 0.26µM* | 0% | 0.46µM*
CC1CCN(c2ccccc2NC(=S)NC(=O)c2ccc(-c3cccc([N+](=O)[O-])c3)o2)CC1 | -3% | 1µM* | ? | 6% | ?
Cc1ccc(OCC(=O)NC(=S)Nc2ccc(Br)c(C)n2)cc1 | -11% | 2.5µM* | -14% | 1% | -8%
CCCCN(C)CCNC(=O)c1cc2c(-c3cccc(OC)c3)nn(C)c2s1 | 10% | -14% | ? | nt | 21µM*
CCN1C(=O)[C@H]2[C@@H](c3ccc(C(F)(F)F)cc3)N[C@]3(CCCN(Cc4ccc(F)cc4)C3=O)[C@H]2C1=O | nt | nt | 21µM* | nt | 9.2µM*
COc1ccc(OCC(=O)NNC(=S)NC(=O)c2ccc([N+](=O)[O-])cc2)cc1 | 5.6µM* | 5.6µM* | ? | 10% | ?
